# Source: the supplement of paper PMC10849652
# Targets with a hit are over-represented here; the source holds about 7,900 in all. About 0.6% of all pairs of compound and target were hits. A number with no mark means an inactive call.
# Experiments:
# Test in all cases: log2 fold change, soluble protein after heating vs DMSO (PISA); higher = thermal stabilisation; K562 cells, 10 uM, 30 min; active = over 0.2 and 3.5 SD of the protein, either way, in both replicates (recomputed)
# [1] = compound: COC1=CC=C(C=C1)CN2C=CC3=C2C=C(C=C3)C(=O)NO
# Summary of the method: (§1)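 Soluble protein was defined as the supernatant after 21,000xg for 90 min. It came from K562 cells at 2×10^6 cells/mL given 10 μM compound for 30 min, heated in aliquots for 3 min across 48°C-58°C, pooled, and extracted in PBS with 0.5% NP-40 at 4°C, and was quantified by TMTpro 16plex LC-MS/MS with equalised channel sums. Thermal stability against control samples, from duplicates, is reported as log2 fold change.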
# [2] = compound: CON(C)C(=O)N1N=C(c2cc(F)ccc2F)S[C@@]1(CCCN)c1ccccc1 [filanesib]
# Summary of the method: as §1
# [3] = compound: CO[C@H]1C[C@@H]2CC[C@@H](C)[C@@](O)(O2)C(=O)C(=O)N2CCCC[C@H]2C(=O)O[C@H]([C@H](C)C[C@@H]2CC[C@H](n3cnnn3)[C@H](OC)C2)CC(=O)[C@H](C)/C=C(\C)[C@@H](O)[C@@H](OC)C(=O)[C@H](C)C[C@H](C)/C=C/C=C/C=C/1C [zotarolimus]
# Summary of the method: as §1
# [4] = compound: COc1cc(C(=O)O)ccc1NC(=O)[C@@H]1N[C@@H](CC(C)(C)C)[C@](C#N)(c2ccc(Cl)cc2F)[C@H]1c1cccc(Cl)c1F [idasanutlin]
# Summary of the method: as §1
# [5] = compound: COc1cc(Nc2ncc3c(n2)-c2ccc(Cl)cc2C(c2c(F)cccc2OC)=NC3)ccc1C(=O)O [alisertib]
# Summary of the method: as §1
# [6] = compound: COc1cc2nc(-c3cc(F)ccc3O)nc(N[C@@H]3CNC[C@H]3C(C)(C)O)c2cc1OC
# Summary of the method: as §1
# [7] = compound: COc1cc2ncnc(Nc3ccc(F)c(Cl)c3)c2cc1OCCCN1CCOCC1 [gefitinib]
# Summary of the method: as §1
# [8] = compound: COc1cccc2cc(-c3nc([C@H]4CC[C@H](C(=O)O)CC4)n4ncnc(N)c34)[nH]c12
# Summary of the method: as §1
# [9] = compound: CS(=O)(=O)CCNCc1ccc(-c2ccc3ncnc(Nc4ccc(OCc5cccc(F)c5)c(Cl)c4)c3c2)o1 [lapatinib]
# Summary of the method: as §1
# [10] = compound: CS(=O)(=O)N1CCN(Cc2cc3nc(-c4cccc5[nH]ncc45)nc(N4CCOCC4)c3s2)CC1 [pictilisib]
# Summary of the method: as §1
# [11] = compound: CS(=O)(=O)c1ccc(-c2cnc(N)c(C(=O)Nc3ccccc3)n2)cc1
# Summary of the method: as §1
# [12] = compound: C[C@@H](Oc1cc(-c2cnn(C3CCNCC3)c2)cnc1N)c1c(Cl)ccc(F)c1Cl [crizotinib]
# Summary of the method: as §1
# [13] = compound: C[C@@H]1COCCN1C2=NC(=NC(=C2)C3(CC3)S(=O)(=O)C)C4=C5C=CNC5=CC=C4
# Summary of the method: as §1
# [14] = compound: C[C@H](C1=CC=C(C=C1)C(=O)NC2=C3C=CNC3=NC=C2)N
# Summary of the method: as §1
# [15] = compound: C[C@H](Nc1ncnc2nc[nH]c12)c1cc2cccc(Cl)c2c(=O)n1-c1ccccc1 [duvelisib]
# Summary of the method: as §1
# [16] = compound: Cc1cc(Nc2cc(CN3CCOCC3)c3nc(C)c(Cc4ccc(Cl)cc4F)n3n2)n[nH]1 [gandotinib]
# Summary of the method: as §1
# [17] = compound: Cc1cc(Nc2cc(N3CCN(C)CC3)nc(Sc3ccc(NC(=O)C4CC4)cc3)n2)n[nH]1 [tozasertib]
# Summary of the method: as §1
# [18] = compound: Cc1cc(SCc2sc(-c3ccc(C(F)(F)F)cc3)nc2C)ccc1OCC(=O)O
# Summary of the method: as §1
# [19] = compound: Cc1ccc(-n2nc(C(C)(C)C)cc2NC(=O)Nc2ccc(OCCN3CCOCC3)c3ccccc23)cc1 [doramapimod]
# Summary of the method: as §1
# [20] = compound: Cc1ccc(C(=O)N(CCCN)[C@@H](c2nc3cc(Cl)ccc3c(=O)n2Cc2ccccc2)C(C)C)cc1 [ispinesib]
# Summary of the method: as §1
# Chain of UniProt Q9UNH7 (Q9UNH7 whole entry, looked up): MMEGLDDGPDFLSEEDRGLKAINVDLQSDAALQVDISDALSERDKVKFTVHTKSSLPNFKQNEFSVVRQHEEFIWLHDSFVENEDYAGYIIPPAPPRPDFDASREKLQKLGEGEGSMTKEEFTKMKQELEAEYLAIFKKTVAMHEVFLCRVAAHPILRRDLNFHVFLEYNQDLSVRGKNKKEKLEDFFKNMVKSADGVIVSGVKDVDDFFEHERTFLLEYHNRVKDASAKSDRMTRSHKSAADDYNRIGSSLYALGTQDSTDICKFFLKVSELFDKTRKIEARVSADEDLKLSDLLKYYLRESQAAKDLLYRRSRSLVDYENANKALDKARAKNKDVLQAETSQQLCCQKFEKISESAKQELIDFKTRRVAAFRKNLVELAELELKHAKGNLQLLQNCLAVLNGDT
# Chain of UniProt P04920 (P04920 whole entry, looked up): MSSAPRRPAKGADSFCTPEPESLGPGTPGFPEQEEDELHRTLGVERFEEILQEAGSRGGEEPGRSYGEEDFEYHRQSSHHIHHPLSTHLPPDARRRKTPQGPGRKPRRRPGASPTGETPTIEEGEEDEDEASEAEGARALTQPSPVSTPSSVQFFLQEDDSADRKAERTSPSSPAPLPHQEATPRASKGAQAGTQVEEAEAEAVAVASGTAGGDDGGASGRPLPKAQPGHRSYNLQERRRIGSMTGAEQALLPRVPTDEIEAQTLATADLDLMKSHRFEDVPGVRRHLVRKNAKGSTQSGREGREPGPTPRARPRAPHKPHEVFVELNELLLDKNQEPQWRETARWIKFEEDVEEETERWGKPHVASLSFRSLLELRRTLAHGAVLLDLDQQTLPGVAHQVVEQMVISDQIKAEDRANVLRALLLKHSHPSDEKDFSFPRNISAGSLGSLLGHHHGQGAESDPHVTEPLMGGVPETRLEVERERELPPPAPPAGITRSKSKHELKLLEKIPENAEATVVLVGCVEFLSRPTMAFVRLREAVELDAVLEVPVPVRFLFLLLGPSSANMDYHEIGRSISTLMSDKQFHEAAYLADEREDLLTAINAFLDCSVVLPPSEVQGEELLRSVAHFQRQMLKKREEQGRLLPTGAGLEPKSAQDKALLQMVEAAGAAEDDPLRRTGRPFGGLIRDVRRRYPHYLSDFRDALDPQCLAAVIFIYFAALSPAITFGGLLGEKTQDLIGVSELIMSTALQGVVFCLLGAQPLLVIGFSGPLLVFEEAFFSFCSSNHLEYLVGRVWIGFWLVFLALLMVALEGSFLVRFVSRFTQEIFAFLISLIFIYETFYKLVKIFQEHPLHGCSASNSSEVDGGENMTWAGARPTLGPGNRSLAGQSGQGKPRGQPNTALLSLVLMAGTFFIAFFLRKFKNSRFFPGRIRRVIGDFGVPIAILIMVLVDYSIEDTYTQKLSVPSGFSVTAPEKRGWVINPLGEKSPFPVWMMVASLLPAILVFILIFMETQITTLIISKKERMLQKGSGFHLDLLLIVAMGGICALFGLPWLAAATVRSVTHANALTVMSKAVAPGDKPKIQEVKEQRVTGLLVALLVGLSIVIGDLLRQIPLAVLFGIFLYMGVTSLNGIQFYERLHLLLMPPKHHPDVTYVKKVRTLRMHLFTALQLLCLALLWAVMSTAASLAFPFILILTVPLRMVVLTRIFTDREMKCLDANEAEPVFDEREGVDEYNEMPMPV
# Chain of UniProt Q9Y5M8 (Q9Y5M8 whole entry, looked up): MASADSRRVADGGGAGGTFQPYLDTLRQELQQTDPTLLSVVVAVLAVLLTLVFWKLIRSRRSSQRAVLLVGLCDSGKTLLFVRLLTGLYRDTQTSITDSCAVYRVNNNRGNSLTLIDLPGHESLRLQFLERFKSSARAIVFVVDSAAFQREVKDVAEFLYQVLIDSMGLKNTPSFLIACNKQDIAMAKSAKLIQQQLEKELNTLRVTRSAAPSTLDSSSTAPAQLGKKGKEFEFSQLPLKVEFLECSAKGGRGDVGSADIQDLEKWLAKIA
# Chain of UniProt Q658P3 (Q658P3 whole entry, looked up): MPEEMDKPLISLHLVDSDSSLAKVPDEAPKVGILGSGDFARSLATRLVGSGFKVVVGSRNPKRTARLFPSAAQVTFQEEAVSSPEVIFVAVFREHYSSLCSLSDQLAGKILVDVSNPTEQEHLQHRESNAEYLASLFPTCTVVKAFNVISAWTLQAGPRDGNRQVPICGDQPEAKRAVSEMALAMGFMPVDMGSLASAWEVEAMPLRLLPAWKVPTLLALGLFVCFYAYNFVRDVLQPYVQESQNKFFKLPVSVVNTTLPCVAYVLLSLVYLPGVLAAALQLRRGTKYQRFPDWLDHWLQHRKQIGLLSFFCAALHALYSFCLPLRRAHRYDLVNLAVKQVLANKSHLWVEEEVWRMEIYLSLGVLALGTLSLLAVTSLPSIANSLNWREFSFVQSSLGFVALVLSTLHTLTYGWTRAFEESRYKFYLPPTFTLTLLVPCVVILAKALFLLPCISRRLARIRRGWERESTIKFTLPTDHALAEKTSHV
# Chain of UniProt Q9P289 (Q9P289 whole entry, looked up): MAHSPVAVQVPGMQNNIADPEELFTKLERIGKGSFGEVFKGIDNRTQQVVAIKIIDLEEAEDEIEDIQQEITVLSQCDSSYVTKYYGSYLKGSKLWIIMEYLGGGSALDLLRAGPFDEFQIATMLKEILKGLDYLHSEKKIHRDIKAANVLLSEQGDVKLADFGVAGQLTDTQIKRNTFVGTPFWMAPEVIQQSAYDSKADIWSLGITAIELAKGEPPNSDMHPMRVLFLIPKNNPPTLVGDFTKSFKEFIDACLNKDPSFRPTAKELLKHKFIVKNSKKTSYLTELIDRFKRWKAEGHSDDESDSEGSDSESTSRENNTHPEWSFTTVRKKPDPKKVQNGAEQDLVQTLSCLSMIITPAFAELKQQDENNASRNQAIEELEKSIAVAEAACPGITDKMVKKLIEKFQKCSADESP
# Chain of UniProt Q9Y2W1 (Q9Y2W1 whole entry, looked up): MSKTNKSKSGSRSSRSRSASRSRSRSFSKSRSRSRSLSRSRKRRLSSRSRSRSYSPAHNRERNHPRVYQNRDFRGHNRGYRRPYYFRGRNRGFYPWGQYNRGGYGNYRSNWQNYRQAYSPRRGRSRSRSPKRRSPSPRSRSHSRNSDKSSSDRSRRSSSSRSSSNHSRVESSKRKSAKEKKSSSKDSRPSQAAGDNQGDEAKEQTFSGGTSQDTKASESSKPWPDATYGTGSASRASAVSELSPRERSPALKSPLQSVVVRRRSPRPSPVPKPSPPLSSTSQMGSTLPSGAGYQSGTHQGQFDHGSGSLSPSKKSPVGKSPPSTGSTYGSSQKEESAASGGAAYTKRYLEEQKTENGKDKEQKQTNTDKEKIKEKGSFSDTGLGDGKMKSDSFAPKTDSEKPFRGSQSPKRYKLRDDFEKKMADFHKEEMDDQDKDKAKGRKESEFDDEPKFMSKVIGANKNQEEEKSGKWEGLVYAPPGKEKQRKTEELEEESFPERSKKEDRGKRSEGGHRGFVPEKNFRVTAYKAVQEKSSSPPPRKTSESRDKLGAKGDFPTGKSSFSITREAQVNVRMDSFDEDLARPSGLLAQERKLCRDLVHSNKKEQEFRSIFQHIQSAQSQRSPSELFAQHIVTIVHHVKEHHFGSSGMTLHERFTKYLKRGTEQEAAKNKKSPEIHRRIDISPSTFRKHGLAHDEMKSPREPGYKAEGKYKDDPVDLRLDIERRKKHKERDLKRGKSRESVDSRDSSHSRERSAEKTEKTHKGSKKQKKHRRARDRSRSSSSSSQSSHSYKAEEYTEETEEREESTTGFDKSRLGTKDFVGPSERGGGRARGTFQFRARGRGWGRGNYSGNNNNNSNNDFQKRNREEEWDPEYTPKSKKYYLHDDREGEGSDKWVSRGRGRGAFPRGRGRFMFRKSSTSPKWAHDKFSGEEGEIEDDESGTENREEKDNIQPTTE
# Chain of UniProt Q05519 (Q05519 whole entry, looked up): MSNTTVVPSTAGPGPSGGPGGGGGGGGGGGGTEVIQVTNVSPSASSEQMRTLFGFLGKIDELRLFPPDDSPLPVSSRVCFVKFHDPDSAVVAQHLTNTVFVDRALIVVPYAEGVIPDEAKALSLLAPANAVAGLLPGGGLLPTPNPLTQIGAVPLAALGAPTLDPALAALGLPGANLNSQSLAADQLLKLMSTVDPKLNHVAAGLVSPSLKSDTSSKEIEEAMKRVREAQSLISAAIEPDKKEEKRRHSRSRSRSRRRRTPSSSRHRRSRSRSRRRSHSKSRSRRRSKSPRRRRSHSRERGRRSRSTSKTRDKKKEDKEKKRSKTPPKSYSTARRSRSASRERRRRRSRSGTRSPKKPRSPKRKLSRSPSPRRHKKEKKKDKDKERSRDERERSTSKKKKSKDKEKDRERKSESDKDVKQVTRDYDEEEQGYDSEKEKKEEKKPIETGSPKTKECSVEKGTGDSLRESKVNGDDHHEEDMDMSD
# Chain of UniProt Q9UKI8 (Q9UKI8 whole entry, looked up): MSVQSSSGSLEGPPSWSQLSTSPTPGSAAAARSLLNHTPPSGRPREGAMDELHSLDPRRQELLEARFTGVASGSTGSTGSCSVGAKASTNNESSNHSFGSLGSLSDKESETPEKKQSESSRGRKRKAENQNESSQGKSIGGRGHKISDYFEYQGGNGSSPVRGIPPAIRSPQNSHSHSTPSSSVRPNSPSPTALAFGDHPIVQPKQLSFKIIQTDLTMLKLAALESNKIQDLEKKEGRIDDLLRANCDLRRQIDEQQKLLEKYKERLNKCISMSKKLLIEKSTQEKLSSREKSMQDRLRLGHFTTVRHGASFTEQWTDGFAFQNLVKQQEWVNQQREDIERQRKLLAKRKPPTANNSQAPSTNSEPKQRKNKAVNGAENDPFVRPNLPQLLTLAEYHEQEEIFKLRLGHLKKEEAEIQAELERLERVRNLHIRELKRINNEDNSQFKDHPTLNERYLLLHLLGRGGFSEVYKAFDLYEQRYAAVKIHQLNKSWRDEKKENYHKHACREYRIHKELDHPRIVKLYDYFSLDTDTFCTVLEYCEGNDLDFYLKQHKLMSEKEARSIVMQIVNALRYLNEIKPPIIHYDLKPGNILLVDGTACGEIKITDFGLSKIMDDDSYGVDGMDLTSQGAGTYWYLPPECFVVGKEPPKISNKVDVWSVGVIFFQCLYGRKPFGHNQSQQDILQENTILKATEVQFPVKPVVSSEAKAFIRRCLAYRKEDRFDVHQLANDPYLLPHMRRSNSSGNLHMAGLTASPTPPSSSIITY
Target,log2 fold change [1],log2 fold change [2],log2 fold change [3],log2 fold change [4],log2 fold change [5],log2 fold change [6],log2 fold change [7],log2 fold change [8],log2 fold change [9],log2 fold change [10],log2 fold change [11],log2 fold change [12],log2 fold change [13],log2 fold change [14],log2 fold change [15],log2 fold change [16],log2 fold change [17],log2 fold change [18],log2 fold change [19],log2 fold change [20]
SRPRB (UniProt Q9Y5M8),0.133,-0.076,0.018,-0.11,-0.021,0.136,-0.001,-0.03,0.048,-0.022,-0.006,0.01,0.059,-0.042,0.012,0.055,-0.017,0.083,-0.026,0.055
TCERG1 (UniProt O14776),0.104,-0.008,0.025,-0.087,0.043,0.054,0.073,-0.003,-0.036,0,0.079,0.073,0.125,-0.063,0.138,-0.057,0.112,0.179,-0.079,0.015
SPG11 (UniProt Q96JI7),-0.232,0.158,-0.415,-0.118,0.388,0.14,-0.032,0.331,-0.167,0.401,0,0.058,-0.282,0.619,-0.397,0.173,-0.255,0,-0.01,-0.328
THRAP3 (UniProt Q9Y2W1),0.087,0.155,-0.117,0.12,-0.095,-0.127,0.15,0.13,0.066,0.005,0.014,0.04,0.019,-0.111,0.044,-0.003,-0.078,-0.071,0.133,-0.043
TIMM21 (UniProt Q9BVV7),-0.038,-0.171,0.03,-0.078,0.054,-0.205,-0.006,0.01,-0.008,0.055,0.02,-0.01,0.042,-0.029,0.009,0.04,0.017,0.033,0.02,-0.229
ST6GAL1 (UniProt P15907),0.013,0.224 (active),0.051,0.066,-0.085,0.046,0.095,-0.003,0.116,0.063,-0.064,-0.189,-0.005,0.037,0.073,0.014,0.001,0.018,0.083,0.002
SPTBN1 (UniProt Q01082),-0.037,0.102,0.045,0.053,-0.073,0.02,0.084,-0.076,0.031,0.007,0.018,0.042,0.008,0.039,0.016,-0.039,0.046,0.094,0.021,0.03
SPINDOC (UniProt Q9BUA3),0.165,0.221,-0.02,0.008,-0.113,0.145,0.073,0.017,-0.045,-0.117,0.09,0.104,-0.059,-0.074,-0.296,-0.001,0.14,0.053,0.097,-0.008
STEAP3 isoform 2 (UniProt Q658P3),-0.028,-0.014,-0.06,-0.11,-0.028,0.035,-0.01,0.025,0.013,0.227 (active),0.065,-0.003,0.022,-0.013,0.054,-0.032,-0.006,0.012,0.003,-0.159
SLC4A2 (UniProt P04920),-0.088,-0.041,0,-0.002,-0.016,0.051,-0.081,-0.003,-0.023,0.128,0.114,-0.053,0.013,0.126,-0.015,-0.075,-0.069,-0.058,0.07,-0.099
STK26 (UniProt Q9P289),0.018,-0.147,-0.03,0.045,-0.059,0.069,-0.037,0.009,0.019,-0.105,-0.019,-0.308 (active),0.123,0.049,-0.01,-0.061,-0.11,-0.01,-0.034,-0.146
SRSF11 (UniProt Q05519),0.084,0.093,0.012,-0.021,-0.079,0.017,0.023,0.018,0,-0.164,-0.037,0.015,0.045,-0.277 (active),0.021,-0.068,0.004,0.067,-0.015,0.08
SP100 isoform 4 (UniProt P23497),0.05,0,0.013,-0.022,-0.026,-0.242 (active),0.024,0.036,0.188,0.013,-0.002,0.062,0.071,-0.1,0.074,-0.008,0.033,-0.016,-0.046,0.062
SNX6 (UniProt Q9UNH7),-0.036,-0.187,0.02,-0.01,-0.035,-0.109,-0.123,0.004,-0.055,-0.252,-0.169,-0.323,-0.014,-0.033,-0.277,-0.5 (active),-0.118,0.061,-0.036,-0.281
TLK1 (UniProt Q9UKI8),-0.011,-0.021,0.019,-0.009,-0.023,-0.029,0.006,0.064,-0.018,-0.04,-0.058,-0.008,0.101,-0.028,0.019,0.145,-0.004,0.028,-0.023,0.026
TJP1 (UniProt Q07157),0.02,0.035,0.03,0.001,-0.059,0.005,0.038,0.055,-0.006,0.017,0.004,-0.016,0.044,-0.06,0.076,-0.124,0.064,0.061,-0.01,0.026
